“And” between values parts separate entries of the source, which are not always exact repeats. Identical values can stand only once. Out of some 5,500 compounds screened, about 2,000 (36%) were called active. About 18% were inconclusive and are not listed. Rule as the data show it: active = normalized growth mostly below about 0.91 (no sharp cut-off); inconclusive = no clear call, values can overlap the other calls; inactive = mostly above about 0.92. This is one part of the list.
Test: chemical genetic growth profiling, strain panel (AID 1159580);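 also: tested at 20 µM; growth read once vehicle control cultures reached saturation at 30 °C; 1 = growth at the plate median or of vehicle wells; lower values mean less growth of the strain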
Details: growth OD

Measured: normalized growth

C1CCc2nnnn2CC1
inactive: S. cerevisiae deletion strains, locus YJR075W, strain HOC1, active compounds read low 1.03 and 1.01 | S. cerevisiae deletion strains, locus YKL009W, strain mrt4, active compounds read low 1.03 | S. cerevisiae deletion strains, locus YKL068W, active compounds read low 1.02 | S. cerevisiae deletion strains, locus YKL085W, strain MDH1 (second series), active compounds read low 1 | S. cerevisiae deletion strains, locus YKL085W, strain MDH1, active compounds read low 1 | S. cerevisiae deletion strains, locus YKL160W, strain elf1, active compounds read low 1.01 | S. cerevisiae deletion strains, locus YKL190W, strain CNB1, active compounds read low 1 | S. cerevisiae deletion strains, locus YKR001C, strain vps1, active compounds read low 1.02 | S. cerevisiae deletion strains, locus YKR026C, strain gcn3, active compounds read low 1.01 | S. cerevisiae deletion strains, locus YKR091W, strain srl3, active compounds read low 1 | S. cerevisiae deletion strains, locus YLL001W, strain dnm1, active compounds read low 1 | S. cerevisiae deletion strains, locus YLL026W, active compounds read low 1 | S. cerevisiae deletion strains, locus YLL041C, strain sdh2, active compounds read low 1 | S. cerevisiae deletion strains, locus YLR027C, strain aat2, active compounds read low 1 | S. cerevisiae deletion strains, locus YLR039C, strain RIC1, active compounds read low 1.03 | S. cerevisiae deletion strains, locus YLR058C, strain SHM2, active compounds read low 1.02 | S. cerevisiae deletion strains, locus YLR102C, strain apc9, active compounds read low 1 | S. cerevisiae deletion strains, locus YLR113W, strain HOG1, active compounds read low 0.985 | S. cerevisiae deletion strains, locus YLR221C, strain rsa3, active compounds read low 1.01 | S. cerevisiae deletion strains, locus YLR258W, strain gsy2, active compounds read low 1.01 | S. cerevisiae deletion strains, locus YLR262C, strain YPT6 (second series), active compounds read low 1.02 | S. cerevisiae deletion strains, locus YLR262C, strain YPT6, active compounds read low 1.04 | S. cerevisiae deletion strains, locus YLR268W, strain sec22, active compounds read low 1.05 | S. cerevisiae deletion strains, locus YLR320W, strain mms22, active compounds read low 1.01 | S. cerevisiae deletion strains, locus YLR330W, strain CHS5, active compounds read low 1 | S. cerevisiae deletion strains, locus YLR342W, strain FKS1 (second series), active compounds read low 1.01 | S. cerevisiae deletion strains, locus YLR342W, strain FKS1, active compounds read low 1.01 | S. cerevisiae deletion strains, locus YLR357W, strain rsc2, active compounds read low 0.983 | S. cerevisiae deletion strains, locus YLR370C, strain arc18, active compounds read low 1.01 | S. cerevisiae deletion strains, locus YLR371W, strain rom2, active compounds read low 1.02 | S. cerevisiae deletion strains, locus YLR384C, strain iki3, active compounds read low 0.999 | S. cerevisiae deletion strains, locus YLR418C, strain cdc73, active compounds read low 1.02 | S. cerevisiae deletion strains, locus YML016C, strain PPZ1, active compounds read low 1.01 | S. cerevisiae deletion strains, locus YML032C, strain rad52, active compounds read low 1.03 | S. cerevisiae deletion strains, locus YML120C, strain ndi1, active compounds read low 0.998 | S. cerevisiae deletion strains, locus YML124C, strain tub3, active compounds read low 1.01 | S. cerevisiae deletion strains, locus YMR058W, strain fet3, active compounds read low 1.01 | S. cerevisiae deletion strains, locus YMR078C, strain ctf18, active compounds read low 1.02 | S. cerevisiae deletion strains, locus YMR125W, strain sto1, active compounds read low 1.01 | S. cerevisiae deletion strains, locus YMR129W, active compounds read low 1.01 | S. cerevisiae deletion strains, locus YMR205C, strain PFK2, active compounds read low 1.03 | S. cerevisiae deletion strains, locus YMR223W, strain ubp8, active compounds read low 0.987 | S. cerevisiae deletion strains, locus YMR231W, strain pep5, active compounds read low 1 | S. cerevisiae deletion strains, locus YMR263W, strain SAP30, active compounds read low 1.03 | S. cerevisiae deletion strains, locus YMR307W, strain GAS1, active compounds read low 1.01 | S. cerevisiae deletion strains, locus YNL067W, strain RPL9B, active compounds read low 1.03 | S. cerevisiae deletion strains, locus YNL071W, strain lat1, active compounds read low 0.999 | S. cerevisiae deletion strains, locus YNL128W, strain TEP1, active compounds read low 1.02 | S. cerevisiae deletion strains, locus YNL153C, strain GIM3, active compounds read low 1.02 and 1.14 | S. cerevisiae deletion strains, locus YNL175C, strain NOP13, active compounds read low 1.01 | S. cerevisiae deletion strains, locus YNL183C, strain NPR1, active compounds read low 0.918 | S. cerevisiae deletion strains, locus YNL197C, strain WHI3, active compounds read low 1.01 | S. cerevisiae deletion strains, locus YNL209W, strain ssb2, active compounds read low 1.01 | S. cerevisiae deletion strains, locus YNL224C, strain SQS1, active compounds read low 1.02 | S. cerevisiae deletion strains, locus YNL233W, strain BNI4, active compounds read low 0.982 | S. cerevisiae deletion strains, locus YNL248C, strain rpa49, active compounds read low 0.994 | S. cerevisiae deletion strains, locus YNL250W, strain rad50, active compounds read low 1 | S. cerevisiae deletion strains, locus YNL271C, strain bni1, active compounds read low 1.02 | S. cerevisiae deletion strains, locus YNL298W, strain CLA4, active compounds read low 1.01 | S. cerevisiae deletion strains, locus YNL307C, strain MCK1, active compounds read low 1.01 | S. cerevisiae deletion strains, locus YNL322C, strain KRE1 (second series), active compounds read low 1.01 | S. cerevisiae deletion strains, locus YNL322C, strain KRE1, active compounds read low 1.01 and 1 | S. cerevisiae deletion strains, locus YNR049C, strain mso1, active compounds read low 1.01 | S. cerevisiae deletion strains, locus YNR052C, strain pop2, active compounds read low 1 | S. cerevisiae deletion strains, locus YOL006C, strain TOP1, active compounds read low 1.08 | S. cerevisiae deletion strains, locus YOL012C, strain htz1 0.99 | S. cerevisiae deletion strains, locus YOL147C, strain pex11, active compounds read low 1.01 | S. cerevisiae deletion strains, locus YOR001W, strain rrp6, active compounds read low 1 | S. cerevisiae deletion strains, locus YOR061W, strain CKA2, active compounds read low 1.01 | S. cerevisiae deletion strains, locus YOR069W, strain VPS5, active compounds read low 1.02 | S. cerevisiae deletion strains, locus YOR070C, strain gyp1, active compounds read low 0.999 | S. cerevisiae deletion strains, locus YOR080W, strain dia2, active compounds read low 1 | S. cerevisiae deletion strains, locus YOR083W, strain WHI5 (second series), active compounds read low 1.02 | S. cerevisiae deletion strains, locus YOR083W, strain WHI5, active compounds read low 1.02 | S. cerevisiae deletion strains, locus YOR106W, strain vam3, active compounds read low 1.01 | S. cerevisiae deletion strains, locus YOR136W, strain idh2, active compounds read low 0.992 | S. cerevisiae deletion strains, locus YOR144C, strain elg1, active compounds read low 1.01 | S. cerevisiae deletion strains, locus YOR184W, strain ser1, active compounds read low 1.03 | S. cerevisiae deletion strains, locus YOR231W, strain MKK1, active compounds read low 0.982 | S. cerevisiae deletion strains, locus YOR265W, strain rbl2, active compounds read low 1.02 | S. cerevisiae deletion strains, locus YOR270C, strain vph1, active compounds read low 1.04 | S. cerevisiae deletion strains, locus YOR290C, strain snf2, active compounds read low 1.01 | S. cerevisiae deletion strains, locus YOR316C, strain cot1, active compounds read low 1.01 | S. cerevisiae deletion strains, locus YPL051W, strain arl3, active compounds read low 1.01 | S. cerevisiae deletion strains, locus YPL055C, strain LGE1, active compounds read low 0.977 | S. cerevisiae deletion strains, locus YPL078C, strain atp4, active compounds read low 1.01 | S. cerevisiae deletion strains, locus YPL106C, strain sse1, active compounds read low 1 | S. cerevisiae deletion strains, locus YPL240C, strain hsp82, active compounds read low 1.02 | S. cerevisiae deletion strains, locus YPL241C, strain CIN2, active compounds read low 1 | S. cerevisiae deletion strains, locus YPL256C, strain CLN2, active compounds read low 0.976 | S. cerevisiae deletion strains, locus YPR119W, strain clb2, active compounds read low 1 | S. cerevisiae deletion strains, locus YPR141C, strain kar3, active compounds read low 1 | S. cerevisiae deletion strains, locus YPR163C, strain tif3, active compounds read low 1.02 | S. cerevisiae deletion strains, locus YPR167C, strain met16, active compounds read low 1.01 | S. cerevisiae deletion strains, strain wtn01, active compounds read low 1.02 | S. cerevisiae strains, strain wild type, active compounds read low 1.01
